Test results: PubChem BioAssay (NCI)
“And” between values parts separate entries of the source, which are not always exact repeats. Equal entries are not always repeated. The panel holds about 83,000 compounds, 20% with a hit somewhere; the sample as a whole holds those more often.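 In brief: 96-well plates, 48 h treatment, single concentration, percent growth endpoint.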 The source made the active and inactive calls. Rule for the calls: active = growth percent below 10; inactive = the rest.

Legend:
Test in all cases: NCI-60 one-dose screen, 48 h (100 = growth as untreated, 0 = no growth, -100 = all killed)
Conditions in all cases: 10 µM unless noted
SR leukemia = tested on: SR leukemia
RPMI-8226 leukemia = tested on: RPMI-8226 leukemia
OVCAR-8 ovarian = tested on: OVCAR-8 ovarian
OVCAR-5 ovarian = tested on: OVCAR-5 ovarian
OVCAR-4 ovarian = tested on: OVCAR-4 ovarian
IGROV1 ovarian = tested on: IGROV1 ovarian
OVCAR-3 ovarian = tested on: OVCAR-3 ovarian
HS 578T breast = tested on: HS 578T breast
NCI/ADR-RES ovarian = tested on: NCI/ADR-RES ovarian
T-47D breast = tested on: T-47D breast
BT-549 breast = tested on: BT-549 breast
MDA-MB-435 melanoma = tested on: MDA-MB-435 melanoma
SW-620 colon = tested on: SW-620 colon
MCF7 breast = tested on: MCF7 breast
HCT-116 colon = tested on: HCT-116 colon
HCC-2998 colon = tested on: HCC-2998 colon
KM12 colon = tested on: KM12 colon
SK-OV-3 ovarian = tested on: SK-OV-3 ovarian

Measured: growth

CCOC(=O)N(O)c1ccc(/C=C/c2ccccc2)cc1
11.2% (inactive) and 5.56% (active): T-47D breast
18.9% (inactive) and 3.82% (active): OVCAR-5 ovarian
active: IGROV1 ovarian 8.91% and 1.54%
inactive: SR leukemia 66.7% | RPMI-8226 leukemia 62.2% and 49.3% | OVCAR-8 ovarian 76.7% and 37.1% | OVCAR-4 ovarian 55.8% and 43.5% | OVCAR-3 ovarian 34% and 28% | HS 578T breast 94.4% and 112% | NCI/ADR-RES ovarian 74.7% and 63.2% | BT-549 breast 78.1% and 69.9% | MDA-MB-435 melanoma 84.6% and 84.1% | SW-620 colon 60.2% and 46.6% | HCT-116 colon 11.2% and 17.6% | HCC-2998 colon 59.3% and 66.4% | KM12 colon 78.5% and 64.9%
8.37% (active) and 10.4% (inactive): MCF7 breast

COc1ccc(-c2cc(-c3cc(OC)c(OC)c(OC)c3)c(C#N)c(=O)n2CCCCC(=O)O)cc1
inactive: SR leukemia 72.6% | RPMI-8226 leukemia 84.3% | OVCAR-8 ovarian 92.4% | OVCAR-5 ovarian 105% | OVCAR-4 ovarian 91.5% | SK-OV-3 ovarian 125% | OVCAR-3 ovarian 99.6% | HS 578T breast 87.7% | NCI/ADR-RES ovarian 102% | T-47D breast 72.6% | BT-549 breast 102% | MDA-MB-435 melanoma 80.2% | SW-620 colon 98% | MCF7 breast 93.2% | HCT-116 colon 94.1% | HCC-2998 colon 105% | KM12 colon 94.6%

O=[N+]([O-])c1ccc2[nH]c3nccc(NCc4cccc(Cl)c4)c3c2c1
active: OVCAR-4 ovarian -35%
inactive: SR leukemia 50.5% | RPMI-8226 leukemia 82.9% | OVCAR-8 ovarian 37.5% | OVCAR-5 ovarian 86.3% | IGROV1 ovarian 93.1% | OVCAR-3 ovarian 49.8% | HS 578T breast 17.5% | NCI/ADR-RES ovarian 64.4% | T-47D breast 67.4% | BT-549 breast 70% | MDA-MB-435 melanoma 77% | SW-620 colon 63.6% | MCF7 breast 82.4% | HCT-116 colon 67.6% | HCC-2998 colon 114% | KM12 colon 84.7%

C=C(C)[C@@H]1CC[C@]2(C(=O)O)CC[C@]3(C)[C@H](CC[C@@H]4[C@@]5(C)CCC(N)C(C)(C)[C@@H]5CC[C@]43C)[C@@H]12 (stereo partly drawn)
inactive: OVCAR-8 ovarian 20.8% | OVCAR-5 ovarian 96.6% | OVCAR-4 ovarian 36.8% | IGROV1 ovarian 74.4% | HS 578T breast 93.1% | NCI/ADR-RES ovarian 69.7% | BT-549 breast 101% | SW-620 colon 16.3% | HCC-2998 colon 23.8% | KM12 colon 24.2%
active: SR leukemia -8.86% | RPMI-8226 leukemia -33.6% | OVCAR-3 ovarian -31.5% | T-47D breast -4.16% | MDA-MB-435 melanoma -51% | MCF7 breast 2.48% | HCT-116 colon 2.64%

O=C(O)c1ccccc1Cc1ccc(F)c2ccccc12
inactive: SR leukemia 107% and 100% | RPMI-8226 leukemia 110% and 96.2% | OVCAR-8 ovarian 101% and 102% | OVCAR-5 ovarian 112% and 96.7% | OVCAR-4 ovarian 110% and 96.6% | SK-OV-3 ovarian 102% and 122% | OVCAR-3 ovarian 98.6% and 108% | HS 578T breast 95% and 103% | NCI/ADR-RES ovarian 114% and 110% | T-47D breast 101% and 108% | BT-549 breast 134% and 106% | MDA-MB-435 melanoma 110% and 109% | SW-620 colon 105% and 95.8% | MCF7 breast 99.2% and 102% | HCT-116 colon 120% and 101% | HCC-2998 colon 109% and 103% | KM12 colon 103% and 104%

[Cu+].[NH-][C@H]1C[N-]C(=O)[C@H]([C@H]2CCN=C(N)N2)[N-]C(=O)/C(=C\NC(N)=O)[N-]C(=O)[C@H](CNC(=O)C[C@@H](N)CCCN)[N-]C(=O)[C@H](CO)[N-]C1=O
inactive: SR leukemia 96.1% | RPMI-8226 leukemia 103% | OVCAR-8 ovarian 106% | OVCAR-5 ovarian 113% | OVCAR-4 ovarian 99.9% | SK-OV-3 ovarian 71.3% | OVCAR-3 ovarian 104% | HS 578T breast 97% | NCI/ADR-RES ovarian 103% | T-47D breast 89.5% | MDA-MB-435 melanoma 94.3% | SW-620 colon 91.7% | MCF7 breast 101% | HCT-116 colon 97.4% | HCC-2998 colon 110% | KM12 colon 101%

COc1cc(-c2nn(-c3cccc(NC(=O)CCN4CCN(C)CC4)c3)cc2-c2ccncc2)ccc1Cl
inactive: OVCAR-8 ovarian 35.1% | OVCAR-5 ovarian 67.9% | OVCAR-4 ovarian 59.7% | IGROV1 ovarian 49.7% | NCI/ADR-RES ovarian 39.9% | T-47D breast 35.3% | BT-549 breast 22.4% | SW-620 colon 26.8% | MCF7 breast 13.8% | HCT-116 colon 17% | HCC-2998 colon 54.7% | KM12 colon 22.2%
active: SR leukemia -43.5% | RPMI-8226 leukemia 4.86% | OVCAR-3 ovarian 2.81% | HS 578T breast -0.227% | MDA-MB-435 melanoma -46.3%
